Laboratory results reported in PubChem BioAssay AID602293 (National Center for Advancing Translational Sciences (NCATS), 2012).
Screen size: about 1,300 compounds; about 30 (2%) were called active. Another 10% or so got no clear call; they are omitted. The call rests on the fitted dose curve; in most records, active means well fitted inhibition curve with a large enough effect; inconclusive means small, poorly fitted or top-dose-only effect; inactive means flat fitted curve, though single readings scatter. The list comes from a sample in which actives are over-represented; it also holds similar structures and randomly drawn compounds.

Test: qHTS for antagonists of the Thyroid Stimulation Hormone Receptor: Hit Validation in HTRF Activity in a Luteinizing Hormone Receptor Cell Line
Conditions: LHR-expressing cell line, cAMP HTRF, antagonist mode; series mostly up to 58 µM; activity change, negative = inhibition: at the top concentration
Method in brief: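 HEK 293 cells stably expressing LH receptor, in DMEM with 10% FCS and 100 uM RO 20-1724, incubated with compound 30 min at room temperature. cAMP measured by competitive HTRF (anti-cAMP cryptate vs cAMP-d2), excitation 330 nm, emissions 615 and 660 nm.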
On the % scale 0 is the no-effect control and ±100 the full control effect.

Activity change, negative = inhibition, inactive:
CN(C)S(=O)(=O)c1cccc(-c2nnc(SCc3ccc4c(c3)OCCO4)o2)c1 -1.33%
N#Cc1c(Cl)nsc1NC(=O)c1ccccc1 -2.2%
O=C(N1CCN=C1SCc1cccnc1)C12CC3CC(CC(C3)C1)C2 -1.74%
Cc1c(N=Nc2c(-c3ccc([N+](=O)[O-])cc3)[nH]n(C(N)=S)c2=O)cccc1[N+](=O)[O-] 2.29%
COc1cc(C(C(=O)NCc2ccccc2)N(C(=O)c2snc(C(N)=O)c2N)C2CCCC2)cc(OC)c1OC (stereo not given) -0.39%
COc1ccccc1CNC(=O)CSc1nc(N)c(C#N)c(-c2cccs2)c1C#N -0.0637%
COC(=O)c1ccc(NC(=O)Nc2ccc(F)c(Cl)c2)cc1 -2.51%
Cc1ccc(NC(=O)c2nc(S(=O)(=O)Cc3ccccc3C)ncc2Cl)cc1C -0.454%
CCOC(=O)N1CCN(C(=O)c2ccc3c(c2)N=C(CC)c2cc(C)ccc2S3)CC1 -1.95%
COc1cc(NC(=O)Cn2nc(C(F)(F)F)c(Br)c2C)cc([N+](=O)[O-])c1 -0.304%
O=S(=O)(Nc1cccnc1)c1ccc(C2CCCCC2)cc1 1.64%
CSc1nsc(NC(=O)OCc2ccc(Cl)cc2)n1 -0.863%
O=C1NC(=S)S/C1=C\c1ccc2ccccc2c1 -0.809%
O=C(COC(=O)c1ccccc1C(=O)c1ccc(Cl)c([N+](=O)[O-])c1)NC1CCCCCC1 -6.9%
COc1ccc(OC)c(CCNC(=O)Cn2nc(C)c3c(C)n(-c4ccc(C)cc4)nc3c2=O)c1 -2.32%
Nc1nc(SCC(=O)C23CC4CC(CC(C4)C2)C3)n[nH]1 1.45%
CCCC(=NC(C)CC)C1=C(O)CC(c2ccccc2)CC1=O (stereo not given) -1.47%
COc1ccccc1-n1cnc2cc(NS(=O)(=O)c3ccc(Br)cc3)ccc21 0.0454%
CCOC(=O)c1sc(NC(=O)c2cc(-c3ccccc3)nc3ccccc23)c(C#N)c1C -1.11%
COc1ccc(/C=N/n2c(SC)nnc(C(C)(C)C)c2=O)cc1 -0.342%
CC(C)c1ccccc1OCCNC(=O)c1cccnc1 2.01%
CCOC(=O)CCS(=O)(=O)c1nc(-c2ccccc2)cc(C(F)(F)F)n1 0.21%
COC(=O)c1c(NC(NC(C)=O)C(Cl)(Cl)Cl)sc2c1CCCC2 (stereo not given) 1%
C1=C(CCNc2ncnc3c2[nH]c2ccccc23)CCCC1 -9.93%
O=C1C(Cl)=C(Nc2ccc(O)cc2)C(=O)c2ccccc21 -6.39%
